Holding throughout (test): DAPPL (digital affinity profiling via proximity ligation, sequencing); 10 mM Tris-HCl pH 7.5, 50 mM NaCl, 1 mM DTT, 4% glycerol, room temperature, 30 min; GST-TFs on glutathione beads, 16-mer random dsDNA library, 0.1% formaldehyde crosslink after washing; high values mean tight binding
One assay concerns the target T1, FLI1 (Homo sapiens, UniProt Q01543 1-452).
T1 sequence: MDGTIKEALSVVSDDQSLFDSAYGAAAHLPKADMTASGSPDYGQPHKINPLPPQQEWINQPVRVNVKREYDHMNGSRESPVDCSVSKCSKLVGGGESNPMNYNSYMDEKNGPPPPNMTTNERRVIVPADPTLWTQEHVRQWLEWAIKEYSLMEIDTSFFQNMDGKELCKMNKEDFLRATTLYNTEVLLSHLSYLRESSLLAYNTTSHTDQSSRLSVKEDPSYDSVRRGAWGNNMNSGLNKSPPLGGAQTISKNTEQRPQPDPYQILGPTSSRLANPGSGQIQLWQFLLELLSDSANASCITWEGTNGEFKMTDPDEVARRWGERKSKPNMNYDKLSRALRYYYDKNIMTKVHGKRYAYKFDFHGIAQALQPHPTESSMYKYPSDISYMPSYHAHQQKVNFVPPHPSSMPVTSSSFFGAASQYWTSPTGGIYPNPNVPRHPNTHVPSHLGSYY
The conditions noted are these: protein: recombinant; tags: N-terminal GST; dsDNA, one strand shown. The method, boiled down: (§1)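 Each value of binding signal is a hexamer's read frequency for a factor divided by the same hexamer's frequency in the tag-only sample. Barcoded, bead-captured GST fusions of human transcription factors made in yeast were pooled with that sample and incubated with 200 nmole of a random double-stranded 16-mer DNA library in Tris/NaCl/DTT/glycerol buffer at room temperature for 30 min. Washing, 0.1% formaldehyde crosslinking, proximity ligation, PCR and Illumina NextSeq500 sequencing followed.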

The target of a further assay is T2, ELK1 (Homo sapiens, UniProt P19419 1-428).
T2 sequence: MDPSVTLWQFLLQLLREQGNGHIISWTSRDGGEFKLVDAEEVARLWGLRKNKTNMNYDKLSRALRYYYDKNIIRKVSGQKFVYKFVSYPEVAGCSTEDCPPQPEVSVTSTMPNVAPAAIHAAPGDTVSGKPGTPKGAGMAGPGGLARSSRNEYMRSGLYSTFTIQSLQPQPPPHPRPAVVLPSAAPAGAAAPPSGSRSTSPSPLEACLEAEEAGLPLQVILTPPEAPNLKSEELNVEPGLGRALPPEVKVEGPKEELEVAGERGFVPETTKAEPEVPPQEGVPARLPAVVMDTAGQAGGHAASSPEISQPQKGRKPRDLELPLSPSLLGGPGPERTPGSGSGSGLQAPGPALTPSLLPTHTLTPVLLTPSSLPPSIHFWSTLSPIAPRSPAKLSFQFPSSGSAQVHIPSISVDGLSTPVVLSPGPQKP
Conditions: protein: recombinant; tags: N-terminal GST; dsDNA, one strand shown. Put shortly: as §1

For the next assay, the target named is T3, GABPA (Homo sapiens, UniProt Q06546 1-454).
T3 sequence: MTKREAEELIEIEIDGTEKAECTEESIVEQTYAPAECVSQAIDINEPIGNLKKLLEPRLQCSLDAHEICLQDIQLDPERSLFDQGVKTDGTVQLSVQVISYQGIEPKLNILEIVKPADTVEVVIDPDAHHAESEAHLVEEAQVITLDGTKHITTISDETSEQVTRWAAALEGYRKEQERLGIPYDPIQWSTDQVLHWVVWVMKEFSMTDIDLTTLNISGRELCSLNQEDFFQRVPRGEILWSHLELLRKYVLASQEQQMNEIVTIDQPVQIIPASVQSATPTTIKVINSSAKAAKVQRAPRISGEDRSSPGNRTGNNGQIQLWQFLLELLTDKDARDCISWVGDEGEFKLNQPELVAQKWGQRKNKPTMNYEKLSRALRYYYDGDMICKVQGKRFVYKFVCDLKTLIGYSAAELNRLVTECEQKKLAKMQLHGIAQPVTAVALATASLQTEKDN
Conditions: protein: recombinant; tags: N-terminal GST; dsDNA, one strand shown. Put shortly: as §1

Another assay has as its target T4, ERG (Homo sapiens, UniProt P11308 1-479).
T4 sequence: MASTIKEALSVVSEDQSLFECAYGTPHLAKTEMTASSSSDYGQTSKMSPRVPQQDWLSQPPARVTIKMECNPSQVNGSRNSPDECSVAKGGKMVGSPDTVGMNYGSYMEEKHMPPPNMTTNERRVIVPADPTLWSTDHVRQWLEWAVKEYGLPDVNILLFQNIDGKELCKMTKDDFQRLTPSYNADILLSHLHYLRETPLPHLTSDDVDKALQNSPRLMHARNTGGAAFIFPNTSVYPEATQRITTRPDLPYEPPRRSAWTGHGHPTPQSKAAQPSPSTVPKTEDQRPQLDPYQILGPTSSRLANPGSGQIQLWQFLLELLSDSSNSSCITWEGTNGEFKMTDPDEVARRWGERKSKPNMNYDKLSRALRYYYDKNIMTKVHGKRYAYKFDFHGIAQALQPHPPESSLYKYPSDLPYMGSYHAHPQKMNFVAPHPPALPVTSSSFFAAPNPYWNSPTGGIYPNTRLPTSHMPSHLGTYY
Conditions: protein: recombinant; tags: N-terminal GST; dsDNA, one strand shown. Put shortly:
as §1

The next assay addresses ELF1 (Homo sapiens, UniProt P32519 1-619). The conditions noted are these: protein: recombinant; tags: N-terminal GST; dsDNA, one strand shown. The method, boiled down: as §1
Another assay addresses T5, EHF (Homo sapiens, UniProt Q9NZC4 1-300).
T5 sequence: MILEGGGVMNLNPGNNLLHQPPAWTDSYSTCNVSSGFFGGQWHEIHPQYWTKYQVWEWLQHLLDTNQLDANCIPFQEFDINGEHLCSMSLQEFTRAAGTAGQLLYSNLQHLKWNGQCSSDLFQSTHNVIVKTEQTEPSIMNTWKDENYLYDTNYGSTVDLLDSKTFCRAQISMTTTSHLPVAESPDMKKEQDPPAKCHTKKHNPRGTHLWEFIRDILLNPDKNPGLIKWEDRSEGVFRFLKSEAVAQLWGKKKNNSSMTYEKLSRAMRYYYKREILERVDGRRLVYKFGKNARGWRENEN
Conditions: protein: recombinant; tags: N-terminal GST; dsDNA, one strand shown. The method, boiled down: as §1

The target in the next assay is SPI1 (Homo sapiens, UniProt P17947 1-270). Conditions: protein: recombinant; tags: N-terminal GST; dsDNA, one strand shown. The method, boiled down:
as §1

For the next assay, the target named is SPIB (Homo sapiens, UniProt Q01892 1-262). Conditions: protein: recombinant; tags: N-terminal GST; dsDNA, one strand shown. The method, boiled down:
as §1

A further assay deals with T6, ELK3 (Homo sapiens, UniProt P41970 1-407).
T6 sequence: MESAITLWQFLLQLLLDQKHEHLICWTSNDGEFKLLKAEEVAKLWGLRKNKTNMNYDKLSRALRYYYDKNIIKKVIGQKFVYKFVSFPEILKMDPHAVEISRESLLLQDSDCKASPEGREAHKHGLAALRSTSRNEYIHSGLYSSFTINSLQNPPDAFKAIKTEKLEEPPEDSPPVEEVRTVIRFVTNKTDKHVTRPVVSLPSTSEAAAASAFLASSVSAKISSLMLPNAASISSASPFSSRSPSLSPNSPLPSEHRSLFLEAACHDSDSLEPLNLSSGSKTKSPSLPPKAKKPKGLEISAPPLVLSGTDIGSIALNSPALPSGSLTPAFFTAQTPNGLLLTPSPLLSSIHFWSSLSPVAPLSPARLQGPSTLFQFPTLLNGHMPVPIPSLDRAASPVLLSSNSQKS
The conditions noted are these: protein: recombinant; tags: N-terminal GST; dsDNA, one strand shown. The method, boiled down: as §1

Another assay addresses T7, FEV (Homo sapiens, UniProt Q99581 1-238).
T7 sequence: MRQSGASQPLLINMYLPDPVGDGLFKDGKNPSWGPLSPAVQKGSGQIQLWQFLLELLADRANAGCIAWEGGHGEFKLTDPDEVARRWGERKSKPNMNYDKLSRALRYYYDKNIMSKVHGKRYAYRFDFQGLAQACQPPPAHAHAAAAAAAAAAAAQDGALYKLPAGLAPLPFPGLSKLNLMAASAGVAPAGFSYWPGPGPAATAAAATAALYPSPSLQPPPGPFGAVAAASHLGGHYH
Conditions: protein: recombinant; tags: N-terminal GST; dsDNA, one strand shown. The method, boiled down:
as §1

The target in another assay is ETV5 (Homo sapiens, UniProt P41161 1-510). Conditions: protein: recombinant; tags: N-terminal GST; dsDNA, one strand shown. The method, boiled down:
as §1

A further assay concerns the target HSF1 (Homo sapiens, UniProt Q00613 1-529). The conditions noted are these: protein: recombinant; tags: N-terminal GST; chain copies: 3; dsDNA, one strand shown. The method, boiled down:
as §1

The target in a further assay is ELF4 (Homo sapiens, UniProt Q99607 1-663). Conditions: protein: recombinant; tags: N-terminal GST; dsDNA, one strand shown. Put shortly:
as §1

A further assay deals with T8, ELK4 (Homo sapiens, UniProt P28324-2 1-405).
T8 sequence: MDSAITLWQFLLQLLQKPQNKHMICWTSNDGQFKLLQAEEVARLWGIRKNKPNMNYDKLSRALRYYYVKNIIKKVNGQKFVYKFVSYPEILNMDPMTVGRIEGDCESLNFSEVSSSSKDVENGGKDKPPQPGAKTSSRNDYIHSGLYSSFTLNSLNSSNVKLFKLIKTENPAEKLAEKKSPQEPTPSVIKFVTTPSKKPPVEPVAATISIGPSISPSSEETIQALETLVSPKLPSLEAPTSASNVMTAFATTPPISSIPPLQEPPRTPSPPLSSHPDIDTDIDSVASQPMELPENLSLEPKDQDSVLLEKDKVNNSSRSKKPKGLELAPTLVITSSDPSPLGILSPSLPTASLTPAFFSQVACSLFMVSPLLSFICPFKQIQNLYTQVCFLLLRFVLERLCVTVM
The conditions noted are these: protein: recombinant; tags: N-terminal GST; dsDNA, one strand shown. The method, boiled down:
as §1

In a further assay the target is T9, ETV2 (Homo sapiens, UniProt O00321 1-342).
T9 sequence: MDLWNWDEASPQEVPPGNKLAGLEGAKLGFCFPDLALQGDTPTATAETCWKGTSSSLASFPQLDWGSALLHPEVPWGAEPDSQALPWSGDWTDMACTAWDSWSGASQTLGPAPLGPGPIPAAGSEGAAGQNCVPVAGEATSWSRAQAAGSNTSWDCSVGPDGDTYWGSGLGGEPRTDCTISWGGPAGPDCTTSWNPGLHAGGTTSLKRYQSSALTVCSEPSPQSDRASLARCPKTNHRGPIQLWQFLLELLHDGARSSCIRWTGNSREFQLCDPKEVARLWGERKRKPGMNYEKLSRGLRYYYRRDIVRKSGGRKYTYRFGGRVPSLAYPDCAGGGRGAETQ
The conditions noted are these: protein: recombinant; tags: N-terminal GST; dsDNA, one strand shown. The method, boiled down: as §1

For another assay, the target named is T10, ELF3 (Homo sapiens, UniProt P78545 1-371).
T10 sequence: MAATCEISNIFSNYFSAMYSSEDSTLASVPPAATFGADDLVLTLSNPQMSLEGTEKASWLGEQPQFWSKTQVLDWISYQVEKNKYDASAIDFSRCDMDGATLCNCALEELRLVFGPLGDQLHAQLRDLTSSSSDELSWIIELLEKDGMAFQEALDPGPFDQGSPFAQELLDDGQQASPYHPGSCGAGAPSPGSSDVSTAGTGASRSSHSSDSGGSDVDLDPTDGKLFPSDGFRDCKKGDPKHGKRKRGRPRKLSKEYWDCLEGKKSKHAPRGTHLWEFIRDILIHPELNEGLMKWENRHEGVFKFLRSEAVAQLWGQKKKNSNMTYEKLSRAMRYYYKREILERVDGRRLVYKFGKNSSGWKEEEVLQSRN
The conditions noted are these: protein: recombinant; tags: N-terminal GST; dsDNA, one strand shown. Put shortly: as §1

Another assay deals with CRX (Homo sapiens, UniProt O43186 1-299). Conditions: protein: recombinant; tags: N-terminal GST; dsDNA, one strand shown. The method, boiled down: as §1
The target in the next assay is ETV1 (Homo sapiens, UniProt P50549 1-477). Conditions: protein: recombinant; tags: N-terminal GST; dsDNA, one strand shown. Put shortly:
as §1

Chain of ETV1 (P50549 whole entry): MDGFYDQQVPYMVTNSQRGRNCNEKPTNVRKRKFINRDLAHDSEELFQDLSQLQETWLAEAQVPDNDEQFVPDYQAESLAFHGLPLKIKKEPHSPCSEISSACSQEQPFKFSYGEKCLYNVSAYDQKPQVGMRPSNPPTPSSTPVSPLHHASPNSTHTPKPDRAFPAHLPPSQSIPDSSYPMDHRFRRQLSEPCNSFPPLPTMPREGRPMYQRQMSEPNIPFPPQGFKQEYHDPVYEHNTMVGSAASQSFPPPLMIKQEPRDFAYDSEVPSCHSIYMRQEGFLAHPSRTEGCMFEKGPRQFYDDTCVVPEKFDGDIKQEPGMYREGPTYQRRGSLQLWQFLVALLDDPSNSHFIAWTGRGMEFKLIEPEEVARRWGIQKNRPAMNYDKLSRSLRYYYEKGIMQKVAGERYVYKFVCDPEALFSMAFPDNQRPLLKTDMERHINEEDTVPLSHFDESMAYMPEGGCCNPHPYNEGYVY
Chain of CRX (O43186 whole entry): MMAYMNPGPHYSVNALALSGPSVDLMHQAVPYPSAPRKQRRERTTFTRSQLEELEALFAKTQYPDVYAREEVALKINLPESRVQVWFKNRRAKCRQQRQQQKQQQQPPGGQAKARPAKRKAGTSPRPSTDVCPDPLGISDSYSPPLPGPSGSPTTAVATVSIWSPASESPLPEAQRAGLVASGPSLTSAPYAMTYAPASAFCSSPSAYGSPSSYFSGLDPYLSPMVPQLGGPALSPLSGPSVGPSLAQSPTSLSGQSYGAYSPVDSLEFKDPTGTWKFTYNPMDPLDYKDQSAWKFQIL
Chain of ELF1 (P32519 whole entry): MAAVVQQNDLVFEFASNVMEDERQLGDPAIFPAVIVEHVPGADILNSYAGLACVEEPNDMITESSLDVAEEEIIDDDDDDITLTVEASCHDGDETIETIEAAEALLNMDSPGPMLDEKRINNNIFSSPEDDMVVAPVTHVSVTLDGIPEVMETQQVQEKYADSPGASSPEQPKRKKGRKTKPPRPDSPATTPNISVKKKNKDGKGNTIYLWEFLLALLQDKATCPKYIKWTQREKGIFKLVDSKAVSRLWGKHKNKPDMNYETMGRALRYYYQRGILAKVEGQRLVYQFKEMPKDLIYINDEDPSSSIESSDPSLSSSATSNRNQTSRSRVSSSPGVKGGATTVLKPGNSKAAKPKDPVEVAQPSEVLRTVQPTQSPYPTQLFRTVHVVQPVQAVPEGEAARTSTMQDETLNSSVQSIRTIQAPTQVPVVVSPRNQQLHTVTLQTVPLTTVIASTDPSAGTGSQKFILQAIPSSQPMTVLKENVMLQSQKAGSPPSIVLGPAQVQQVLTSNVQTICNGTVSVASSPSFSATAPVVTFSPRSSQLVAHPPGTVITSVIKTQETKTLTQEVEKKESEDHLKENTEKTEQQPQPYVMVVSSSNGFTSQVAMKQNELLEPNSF
Chain of ELF4 (Q99607 whole entry): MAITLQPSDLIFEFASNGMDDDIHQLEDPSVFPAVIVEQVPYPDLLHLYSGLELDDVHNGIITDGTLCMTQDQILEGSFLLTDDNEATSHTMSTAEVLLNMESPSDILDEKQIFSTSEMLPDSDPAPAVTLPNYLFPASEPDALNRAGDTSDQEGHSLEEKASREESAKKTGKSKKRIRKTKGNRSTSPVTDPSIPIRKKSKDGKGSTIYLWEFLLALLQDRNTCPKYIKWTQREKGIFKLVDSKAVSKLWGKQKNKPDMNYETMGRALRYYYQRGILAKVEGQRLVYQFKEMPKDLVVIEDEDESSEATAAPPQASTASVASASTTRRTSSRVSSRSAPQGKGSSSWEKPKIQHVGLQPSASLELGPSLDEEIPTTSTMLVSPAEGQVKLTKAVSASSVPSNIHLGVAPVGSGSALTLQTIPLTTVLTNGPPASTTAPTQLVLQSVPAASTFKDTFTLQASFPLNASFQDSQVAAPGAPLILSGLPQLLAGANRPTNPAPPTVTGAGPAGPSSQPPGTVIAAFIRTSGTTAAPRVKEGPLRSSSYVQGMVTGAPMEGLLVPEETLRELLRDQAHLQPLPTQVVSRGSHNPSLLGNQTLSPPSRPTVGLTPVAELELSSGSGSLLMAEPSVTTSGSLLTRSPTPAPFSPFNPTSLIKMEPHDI
Chain of ETV5 (P41161 whole entry): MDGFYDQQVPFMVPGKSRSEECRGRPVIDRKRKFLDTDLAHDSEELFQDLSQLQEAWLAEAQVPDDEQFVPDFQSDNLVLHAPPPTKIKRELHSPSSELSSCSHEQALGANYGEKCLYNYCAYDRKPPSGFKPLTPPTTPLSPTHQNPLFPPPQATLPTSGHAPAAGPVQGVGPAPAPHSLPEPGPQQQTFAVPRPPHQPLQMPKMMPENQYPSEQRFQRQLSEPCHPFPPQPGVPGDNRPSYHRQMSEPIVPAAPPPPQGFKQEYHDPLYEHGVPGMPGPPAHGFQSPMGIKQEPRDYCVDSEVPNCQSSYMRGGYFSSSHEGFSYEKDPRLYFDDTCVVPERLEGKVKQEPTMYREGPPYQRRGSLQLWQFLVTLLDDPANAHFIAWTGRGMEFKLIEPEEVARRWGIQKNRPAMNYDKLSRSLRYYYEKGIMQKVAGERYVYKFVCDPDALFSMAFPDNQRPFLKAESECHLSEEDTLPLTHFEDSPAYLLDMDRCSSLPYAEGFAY
Chain of HSF1 (Q00613 whole entry): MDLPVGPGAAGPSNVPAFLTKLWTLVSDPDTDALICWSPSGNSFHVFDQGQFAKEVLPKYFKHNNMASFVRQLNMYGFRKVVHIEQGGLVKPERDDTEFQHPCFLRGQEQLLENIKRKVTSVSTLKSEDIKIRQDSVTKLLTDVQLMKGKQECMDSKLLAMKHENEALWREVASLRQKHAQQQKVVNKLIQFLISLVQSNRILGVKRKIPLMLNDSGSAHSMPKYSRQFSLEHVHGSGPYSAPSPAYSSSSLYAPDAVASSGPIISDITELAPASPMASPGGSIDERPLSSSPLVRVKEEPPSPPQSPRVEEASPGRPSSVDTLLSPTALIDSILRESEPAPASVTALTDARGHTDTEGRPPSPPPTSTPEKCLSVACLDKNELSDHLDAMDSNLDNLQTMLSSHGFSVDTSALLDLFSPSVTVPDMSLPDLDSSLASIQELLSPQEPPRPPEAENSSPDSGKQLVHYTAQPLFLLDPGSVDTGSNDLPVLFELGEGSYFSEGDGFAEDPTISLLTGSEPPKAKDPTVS
Chain of SPIB (Q01892 whole entry): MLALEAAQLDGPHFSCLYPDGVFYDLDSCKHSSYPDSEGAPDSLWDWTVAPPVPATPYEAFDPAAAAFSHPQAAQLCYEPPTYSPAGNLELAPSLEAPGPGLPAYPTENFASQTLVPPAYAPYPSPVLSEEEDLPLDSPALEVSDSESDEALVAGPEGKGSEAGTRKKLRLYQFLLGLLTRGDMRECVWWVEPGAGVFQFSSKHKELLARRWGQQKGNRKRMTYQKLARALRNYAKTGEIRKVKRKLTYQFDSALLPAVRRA

Take ATTAGG: the binding signal with FLI1 was 1.06 fold enrichment (6-mer frequency, TF over GST control); with ELK1 it was 1.06 fold enrichment (6-mer frequency, TF over GST control); in the assay with GABPA, 1.1 fold enrichment (6-mer frequency, TF over GST control); with ERG it was 1.05 fold enrichment (6-mer frequency, TF over GST control); with ELF1 it was 1.06 fold enrichment (6-mer frequency, TF over GST control); with EHF, 1.1 fold enrichment (6-mer frequency, TF over GST control). Besides, the binding signal in the assay with SPI1 is 1.07 fold enrichment (6-mer frequency, TF over GST control); with SPIB, 1.06 fold enrichment (6-mer frequency, TF over GST control); with ELK3, 1.1 fold enrichment (6-mer frequency, TF over GST control); in the assay with FEV, 1.01 fold enrichment (6-mer frequency, TF over GST control); in the assay with ETV5 it was 1.11 fold enrichment (6-mer frequency, TF over GST control); in the assay with HSF1, 1.57 fold enrichment (6-mer frequency, TF over GST control). Further, the binding signal with ELF4 is 1.07 fold enrichment (6-mer frequency, TF over GST control); with ELK4, 1.06 fold enrichment (6-mer frequency, TF over GST control); with ETV2, 1.05 fold enrichment (6-mer frequency, TF over GST control); with ELF3, 1.04 fold enrichment (6-mer frequency, TF over GST control); with CRX, 2.38 fold enrichment (6-mer frequency, TF over GST control); in the assay with ETV1 it was 1.01 fold enrichment (6-mer frequency, TF over GST control).

The record behind these values is article PMC7862700, “An all-to-all approach to the identification of sequence-specific readers for epigenetic DNA modifications on cytosine”.
